Data published in PubChem BioAssay AID1159580 (chemical genetic matrix, 2015).
Among all 5,500 compounds or so, about 2,000 (36%) were called active. Inconclusive results (about 18%) are left out. Rule as the data show it: active = normalized growth mostly below about 0.91 (no sharp cut-off); inconclusive = no clear call, values can overlap the other calls; inactive = mostly above about 0.92. The list shows a part of the results.

Experiment: chemical genetic growth profiling, strain panel (AID 1159580);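 also: tested at 20 µM; growth read once vehicle control cultures reached saturation at 30 °C; 1 = growth at the plate median or of vehicle wells; lower values mean less growth of the strain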
Settings: growth OD

Measured: normalized growth

COc1c2occc2cc2ccc(=O)oc12
active: S. cerevisiae deletion strains, locus YKR001C, strain vps1, stronger effect = lower value 0.863 | S. cerevisiae deletion strains, locus YLL001W, strain dnm1, stronger effect = lower value 0.874 | S. cerevisiae deletion strains, locus YLR221C, strain rsa3, stronger effect = lower value 0.891 | S. cerevisiae deletion strains, locus YLR320W, strain mms22, stronger effect = lower value 0.833 | S. cerevisiae deletion strains, locus YML032C, strain rad52, stronger effect = lower value 0.876 | S. cerevisiae deletion strains, locus YML120C, strain ndi1, stronger effect = lower value 0.866 | S. cerevisiae deletion strains, locus YNL209W, strain ssb2, stronger effect = lower value 0.923 | S. cerevisiae deletion strains, locus YNL307C, strain MCK1, stronger effect = lower value 0.88 | S. cerevisiae deletion strains, locus YNL322C, strain KRE1 (second series), stronger effect = lower value 0.763 | S. cerevisiae deletion strains, locus YOR106W, strain vam3, stronger effect = lower value 0.701 | S. cerevisiae deletion strains, locus YOR184W, strain ser1, stronger effect = lower value 0.859 | S. cerevisiae deletion strains, locus YOR290C, strain snf2, stronger effect = lower value 0.856
inactive: S. cerevisiae deletion strains, locus YJR075W, strain HOC1, stronger effect = lower value 0.976 | S. cerevisiae deletion strains, locus YKL009W, strain mrt4, stronger effect = lower value 0.909 | S. cerevisiae deletion strains, locus YKL068W, stronger effect = lower value 0.996 | S. cerevisiae deletion strains, locus YKL085W, strain MDH1 (second series), stronger effect = lower value 1 | S. cerevisiae deletion strains, locus YKL085W, strain MDH1, stronger effect = lower value 1 | S. cerevisiae deletion strains, locus YKL160W, strain elf1, stronger effect = lower value 0.948 | S. cerevisiae deletion strains, locus YKL190W, strain CNB1, stronger effect = lower value 0.979 | S. cerevisiae deletion strains, locus YKR026C, strain gcn3, stronger effect = lower value 0.983 | S. cerevisiae deletion strains, locus YKR091W, strain srl3, stronger effect = lower value 0.982 | S. cerevisiae deletion strains, locus YLL026W, stronger effect = lower value 0.973 | S. cerevisiae deletion strains, locus YLL041C, strain sdh2, stronger effect = lower value 0.981 | S. cerevisiae deletion strains, locus YLR027C, strain aat2, stronger effect = lower value 0.952 | S. cerevisiae deletion strains, locus YLR039C, strain RIC1, stronger effect = lower value 0.851 | S. cerevisiae deletion strains, locus YLR058C, strain SHM2, stronger effect = lower value 0.988 | S. cerevisiae deletion strains, locus YLR102C, strain apc9, stronger effect = lower value 0.986 | S. cerevisiae deletion strains, locus YLR113W, strain HOG1, stronger effect = lower value 1.08 | S. cerevisiae deletion strains, locus YLR258W, strain gsy2, stronger effect = lower value 0.945 | S. cerevisiae deletion strains, locus YLR262C, strain YPT6 (second series), stronger effect = lower value 0.955 | S. cerevisiae deletion strains, locus YLR262C, strain YPT6, stronger effect = lower value 0.91 | S. cerevisiae deletion strains, locus YLR268W, strain sec22, stronger effect = lower value 0.93 | S. cerevisiae deletion strains, locus YLR330W, strain CHS5, stronger effect = lower value 0.991 | S. cerevisiae deletion strains, locus YLR342W, strain FKS1 (second series), stronger effect = lower value 0.971 | S. cerevisiae deletion strains, locus YLR342W, strain FKS1, stronger effect = lower value 0.965 | S. cerevisiae deletion strains, locus YLR357W, strain rsc2, stronger effect = lower value 1.01 | S. cerevisiae deletion strains, locus YLR370C, strain arc18, stronger effect = lower value 0.914 | S. cerevisiae deletion strains, locus YLR371W, strain rom2, stronger effect = lower value 0.969 | S. cerevisiae deletion strains, locus YLR384C, strain iki3, stronger effect = lower value 0.963 | S. cerevisiae deletion strains, locus YLR418C, strain cdc73, stronger effect = lower value 0.95 | S. cerevisiae deletion strains, locus YML016C, strain PPZ1, stronger effect = lower value 0.987 | S. cerevisiae deletion strains, locus YML124C, strain tub3, stronger effect = lower value 0.996 | S. cerevisiae deletion strains, locus YMR058W, strain fet3, stronger effect = lower value 0.927 | S. cerevisiae deletion strains, locus YMR078C, strain ctf18, stronger effect = lower value 0.974 | S. cerevisiae deletion strains, locus YMR125W, strain sto1, stronger effect = lower value 1.01 | S. cerevisiae deletion strains, locus YMR129W, stronger effect = lower value 0.99 | S. cerevisiae deletion strains, locus YMR205C, strain PFK2, stronger effect = lower value 0.941 | S. cerevisiae deletion strains, locus YMR223W, strain ubp8, stronger effect = lower value 0.924 | S. cerevisiae deletion strains, locus YMR231W, strain pep5, stronger effect = lower value 0.989 | S. cerevisiae deletion strains, locus YMR263W, strain SAP30, stronger effect = lower value 0.942 | S. cerevisiae deletion strains, locus YMR307W, strain GAS1, stronger effect = lower value 0.949 | S. cerevisiae deletion strains, locus YNL067W, strain RPL9B, stronger effect = lower value 0.939 | S. cerevisiae deletion strains, locus YNL071W, strain lat1, stronger effect = lower value 0.947 | S. cerevisiae deletion strains, locus YNL128W, strain TEP1, stronger effect = lower value 0.962 | S. cerevisiae deletion strains, locus YNL153C, strain GIM3, stronger effect = lower value 0.983 | S. cerevisiae deletion strains, locus YNL183C, strain NPR1, stronger effect = lower value 0.971 | S. cerevisiae deletion strains, locus YNL233W, strain BNI4, stronger effect = lower value 0.944 | S. cerevisiae deletion strains, locus YNL248C, strain rpa49, stronger effect = lower value 0.901 | S. cerevisiae deletion strains, locus YNL250W, strain rad50, stronger effect = lower value 0.968 | S. cerevisiae deletion strains, locus YNL271C, strain bni1, stronger effect = lower value 0.983 | S. cerevisiae deletion strains, locus YNL298W, strain CLA4, stronger effect = lower value 0.933 | S. cerevisiae deletion strains, locus YNL322C, strain KRE1, stronger effect = lower value 1 | S. cerevisiae deletion strains, locus YNR049C, strain mso1, stronger effect = lower value 0.962 | S. cerevisiae deletion strains, locus YNR052C, strain pop2, stronger effect = lower value 0.978 | S. cerevisiae deletion strains, locus YOL006C, strain TOP1, stronger effect = lower value 0.79 | S. cerevisiae deletion strains, locus YOL012C, strain htz1 0.845 | S. cerevisiae deletion strains, locus YOL147C, strain pex11, stronger effect = lower value 0.982 | S. cerevisiae deletion strains, locus YOR001W, strain rrp6, stronger effect = lower value 0.958 | S. cerevisiae deletion strains, locus YOR061W, strain CKA2, stronger effect = lower value 0.99 | S. cerevisiae deletion strains, locus YOR069W, strain VPS5, stronger effect = lower value 0.991 | S. cerevisiae deletion strains, locus YOR070C, strain gyp1, stronger effect = lower value 0.956 | S. cerevisiae deletion strains, locus YOR080W, strain dia2, stronger effect = lower value 0.95 | S. cerevisiae deletion strains, locus YOR083W, strain WHI5, stronger effect = lower value 0.914 | S. cerevisiae deletion strains, locus YOR136W, strain idh2, stronger effect = lower value 0.974 | S. cerevisiae deletion strains, locus YOR144C, strain elg1, stronger effect = lower value 0.97 | S. cerevisiae deletion strains, locus YOR231W, strain MKK1, stronger effect = lower value 1.01 | S. cerevisiae deletion strains, locus YOR265W, strain rbl2, stronger effect = lower value 0.963 | S. cerevisiae deletion strains, locus YOR270C, strain vph1, stronger effect = lower value 0.83 | S. cerevisiae deletion strains, locus YOR316C, strain cot1, stronger effect = lower value 1 | S. cerevisiae deletion strains, locus YPL051W, strain arl3, stronger effect = lower value 0.939 | S. cerevisiae deletion strains, locus YPL055C, strain LGE1, stronger effect = lower value 0.938 | S. cerevisiae deletion strains, locus YPL078C, strain atp4, stronger effect = lower value 0.964 | S. cerevisiae deletion strains, locus YPL106C, strain sse1, stronger effect = lower value 0.899 | S. cerevisiae deletion strains, locus YPL240C, strain hsp82, stronger effect = lower value 0.965 | S. cerevisiae deletion strains, locus YPL241C, strain CIN2, stronger effect = lower value 0.959 | S. cerevisiae deletion strains, locus YPL256C, strain CLN2, stronger effect = lower value 1.1 | S. cerevisiae deletion strains, locus YPR119W, strain clb2, stronger effect = lower value 0.998 | S. cerevisiae deletion strains, locus YPR141C, strain kar3, stronger effect = lower value 1.02 | S. cerevisiae deletion strains, locus YPR163C, strain tif3, stronger effect = lower value 0.983 | S. cerevisiae deletion strains, locus YPR167C, strain met16, stronger effect = lower value 1.01 | S. cerevisiae deletion strains, strain wtn01, stronger effect = lower value 0.966 | S. cerevisiae strains, strain wild type, stronger effect = lower value 1
